Results: PubChem BioAssay

Experiment: basal 3T3-L1 adipocyte mitochondrial potential changes, profiling panel, cell-based, JC-1 fluorescence, 3T3-L1 adipocytes, 24 h, 100 nL compound (AID 1168); also: test concentration not given here
Details: JC-1 mitochondrial fluorescence, higher = more signal, called active from +8 up or from −8 down

z-score, inactive:
CCOc1cc(C(O)C2C=CC3C(=O)NC(=O)C3N2Nc2ccccn2)ccc1O (stereo not drawn) -0.892
Cc1cc(C)c(C(O)C2C=CC3C(=O)N(c4ccccc4)C(=O)C3N2Nc2ccccc2)c(C)c1 (stereo not drawn) -0.422
CCCC=C(CCC)[C@@H](NS(=O)(=O)c1ccccc1)c1ccc(C(F)(F)F)cc1 -0.634
COCCCNC(=O)[C@@]1(Cc2ccccc2)COC(c2ccc(OCCCO)cc2)=N1 0.154
C[C@@]1([C@@H](NC(=O)c2cccs2)c2ccc(-c3ccccc3)cc2)C[C@H]1C1CCCCC1 0.395
COc1ccc(C#Cc2ccc3c(c2)[C@]2(C(=O)N3)[C@H](c3ccc(OCCO)cc3)N3[C@H](c4ccccc4)[C@H](c4ccccc4)OC(=O)[C@H]3[C@@H]2C(=O)N2CCN(c3ncccn3)CC2)cc1 4.27
CC(C)C[C@@H]1NC(=O)[C@@H]2C[C@H](C(=O)NCc3ccc(F)cc3)[C@H](c3ccc(O)cc3)N2C1=O 0.0421
CCCN1C(=O)[C@@H]2Cc3c([nH]c4ccccc34)[C@@H](c3cccc(O)c3)N2C1=O 0.137
COC(=O)[C@@]1(Cc2ccc(OC)cc2)[C@H]2c3cc(C(=O)N4CCCC4)n(CCc4ccc(O)c(OC)c4)c3C[C@H]2CN1C(=O)c1ccccc1 -0.867
C=CC[C@]1(C(=O)NCC(O)CO)N=C(c2ccc(OCCCO)cc2)O[C@H]1c1ccccc1N=[N+]=[N-] (stereo partly drawn) 0.13
COc1ccc([Si](C)(C)[C@@H]2[C@@H](CCO)O[C@]3(C(=O)N(Cc4ccc(N5C(=O)c6ccccc6Oc6ccccc65)cc4)c4ccccc43)[C@H]2C)cc1 0.462
COC(=O)[C@@]1(Cc2ccccc2N=[N+]=[N-])N=C(c2ccc(OCCCO)cc2)O[C@H]1c1ccccc1 -0.138
C=C(COC)/C(=C/C[C@@H](OC(=O)c1ccncc1)c1cccc(OCCO)c1)c1cc(C(=O)OC)ccc1OC -0.109
COCCCNC(=O)[C@]1(Cc2ccccc2)N=C(c2ccc(OCCCO)cc2)O[C@@H]1c1ccccc1N=[N+]=[N-] 0.235
Cc1ccccc1C(O)C1C=CC2C(=O)N(C)C(=O)C2N1Nc1ccc([N+](=O)[O-])cc1[N+](=O)[O-] (stereo not drawn) -1.15
CCCCCCCCCCC(O)C1C=CC2C(=O)NC(=O)C2N1Nc1ccccn1 (stereo not drawn) -0.46
Cc1ccc(S[C@]2(C(=O)O)CC(=O)N(C3CCCCC3)[C@@H]2c2ccc(CO)cc2)cc1 0.144
CC(C)c1ccc(NN2C(C(O)c3ccccn3)C=CC3C(=O)N(c4ccccc4)C(=O)C32)cc1 (stereo not drawn) -1.17
COc1ccc(C(=O)Nc2ccc(CN3C(=O)[C@@]4(O[C@@H](CC(=O)N5Cc6ccccc6C[C@H]5CO)[C@H]([Si](C)(C)c5ccc(OC)cc5)[C@H]4C)c4ccccc43)cc2)cc1 0.749
CCOC(=O)C[C@H]1[C@H](OC(=O)c2cc3ccccc3oc2=O)[C@@H](NC(=O)c2ccc3ccccc3n2)c2cc(OCCCO)ccc2N1C(=O)c1ccc2ccccc2n1 -0.33
COC(=O)[C@]1(Cc2ccccc2CN=[N+]=[N-])N=C(c2ccc(OCCCO)cc2)O[C@@H]1c1ccccc1 0.199
COC(=O)[C@@]1(Cc2ccccc2)[C@H]2c3cc(C(=O)N4CCCC4)n(Cc4ccccc4)c3C[C@H]2CN1C(=O)c1ccccc1 -1.74
O=C1c2ccccc2C(=O)C2CC([C@H]3Oc4ccccc4S(=O)(=O)N4CCC[C@@H]34)=CCC12 (stereo partly drawn) 0.0775
CCOC(=O)C1=CC[C@@H](c2cccc(Br)c2)N(S(=O)(=O)c2ccc(C)cc2)[C@H]1c1ccc([N+](=O)[O-])cc1 0.097
C#CCOC(=O)N[C@H](C=CCCCC)c1ccccc1 -0.62
COCCOC(=O)N1C(=O)[C@@]2(c3ccccc31)[C@H](c1ccccc1OCCO)N1[C@H](c3ccccc3)[C@H](c3ccccc3)OC(=O)[C@H]1[C@@H]2C(=O)N1CCc2cc(OC)c(OC)cc2C1 0.977
CN1C(=O)C2C=CC(C(O)c3cccc4ccccc34)N(NC(=O)OC(C)(C)C)C2C1=O (stereo not drawn) -0.532
CN(C)C(=O)[C@@]1(Cc2ccccc2N=[N+]=[N-])N=C(c2ccc(OCCCO)cc2)O[C@H]1c1ccccc1N=[N+]=[N-] 0.918
